The nature of test [1]: antimalarial activity against Dd2 strain (AID 2302;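 active = growth inhibition above 50% at the single 2 µM test dose, taken to imply half-maximal potency below 2 µM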;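 note: 0% = DMSO untreated growth and 100% = chloroquine plus artemisinin killed control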). To be noted: P. falciparum Dd2 in RBCs, LDH growth readout, 72 h; at 2 µM; active compounds read high.
Test [2] in a line: human hepatoma cell viability loss – ATP luminescence, cytotoxicity control for P. falciparum antimalarial project, primary screen (AID 2303;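 active = inhibition above 50%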;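 note: 0% = DMSO wells and 100% = digitonin-killed cells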). Particulars: HepG2 viability, 24-48 h, at 10 µM, active compounds read high.
In test [3] the target is L-lactate dehydrogenase (Plasmodium falciparum (isolate CDC / Honduras)) (UniProt Q27743). The test is described as follows: PfLDH activity inhibition – cell lysate, 3D7 strain, counter-screen for P. falciparum growth inhibition project (AID 2304).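 Note: 0% = vehicle and 100% = reference inhibitor.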 Particulars: P. falciparum 3D7 crude extract, LDH APAD/NBT absorbance; at 2 µM; active compounds read high. On the technique in general: Counterscreens check selectivity or assay interference.
Sequence of L-lactate dehydrogenase (Plasmodium falciparum (isolate CDC / Honduras)) (Q27743 whole entry, looked up): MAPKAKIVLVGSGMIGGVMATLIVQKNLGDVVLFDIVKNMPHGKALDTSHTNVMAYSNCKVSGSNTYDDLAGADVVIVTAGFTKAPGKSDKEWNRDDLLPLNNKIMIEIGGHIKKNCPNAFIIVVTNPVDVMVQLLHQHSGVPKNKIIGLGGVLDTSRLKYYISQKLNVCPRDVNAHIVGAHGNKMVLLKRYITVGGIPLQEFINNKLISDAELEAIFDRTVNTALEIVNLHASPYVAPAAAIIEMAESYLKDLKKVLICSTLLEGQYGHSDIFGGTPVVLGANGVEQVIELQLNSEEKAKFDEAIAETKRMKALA

Test [4] in a line: inhibition of 3D7 malaria parasite growth – strain 3D7 (AID 2306).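 Note: 0% = DMSO wells and 100% = chloroquine plus artemisinin control wells.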 Particulars: P. falciparum 3D7 erythrocytic growth, LDH absorbance, 72 h; at 2 µM; active compounds read high.
The target of test [5] is Calcium-dependent protein kinase 1 (Plasmodium falciparum (isolate 3D7)) (UniProt P62344). The test is described as follows: PfCDPK1 kinase inhibitors, biochemical, TCAMS library (AID 1159585; cut-off not given, nearly all actives have IC50 up to about 0.98 µM;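 note: inhibitors leave more ATP so luminescence rises with inhibition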). To be noted: recombinant PfCDPK1, Kinase-Glo ATP depletion luminescence. A general note: Kinase-Glo reads ATP consumption through a luciferase reaction.
Sequence of Calcium-dependent protein kinase 1 (Plasmodium falciparum (isolate 3D7)) (P62344 whole entry, looked up): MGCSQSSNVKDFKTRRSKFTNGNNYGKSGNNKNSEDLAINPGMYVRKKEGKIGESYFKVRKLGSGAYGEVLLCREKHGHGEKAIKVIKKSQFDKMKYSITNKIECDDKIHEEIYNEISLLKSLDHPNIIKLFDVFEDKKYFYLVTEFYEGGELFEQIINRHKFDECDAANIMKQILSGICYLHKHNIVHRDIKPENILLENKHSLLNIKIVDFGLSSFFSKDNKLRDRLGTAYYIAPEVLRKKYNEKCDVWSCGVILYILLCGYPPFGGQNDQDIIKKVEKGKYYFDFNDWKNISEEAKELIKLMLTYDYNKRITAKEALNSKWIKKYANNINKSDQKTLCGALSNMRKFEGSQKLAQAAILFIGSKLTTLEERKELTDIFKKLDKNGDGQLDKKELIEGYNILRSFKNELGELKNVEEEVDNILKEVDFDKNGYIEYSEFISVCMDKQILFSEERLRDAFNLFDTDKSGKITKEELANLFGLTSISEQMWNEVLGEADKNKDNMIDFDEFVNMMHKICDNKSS
The target of test [6] is Plasmodium falciparum protein kinase 6 (PK6, PF3D7_1337100) (UniProt Q8IDW1). As to the kind of experiment: PfPK6 kinase inhibitors, biochemical, TCAMS library (AID 1159586). To be noted: recombinant PfPK6, Kinase-Glo ATP depletion luminescence.
Sequence of Plasmodium falciparum protein kinase 6 (PK6, PF3D7_1337100) (Q8IDW1 1-305): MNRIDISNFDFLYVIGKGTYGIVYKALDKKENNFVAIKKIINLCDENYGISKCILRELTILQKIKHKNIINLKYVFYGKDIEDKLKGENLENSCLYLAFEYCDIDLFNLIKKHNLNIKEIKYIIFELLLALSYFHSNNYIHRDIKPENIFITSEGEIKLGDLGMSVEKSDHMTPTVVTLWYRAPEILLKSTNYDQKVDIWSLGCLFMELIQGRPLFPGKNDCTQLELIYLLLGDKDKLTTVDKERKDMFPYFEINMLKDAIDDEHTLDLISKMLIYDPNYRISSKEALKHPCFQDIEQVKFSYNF
Test [7] deals with Protein kinase 7 (PK7), Plasmodium falciparum 3D7 (PF3D7_0213400) (UniProt Q7YTF7). The test is described as follows: inhibition of Plasmodium PK7 catalytic activity – biochemical, TCAMS antimalarial set, Kinase-Glo luminescence (AID 1159587). Particulars: recombinant PfPK7, Kinase-Glo ATP depletion luminescence.
Sequence of Protein kinase 7 (PK7), Plasmodium falciparum 3D7 (PF3D7_0213400) (Q7YTF7 1-343): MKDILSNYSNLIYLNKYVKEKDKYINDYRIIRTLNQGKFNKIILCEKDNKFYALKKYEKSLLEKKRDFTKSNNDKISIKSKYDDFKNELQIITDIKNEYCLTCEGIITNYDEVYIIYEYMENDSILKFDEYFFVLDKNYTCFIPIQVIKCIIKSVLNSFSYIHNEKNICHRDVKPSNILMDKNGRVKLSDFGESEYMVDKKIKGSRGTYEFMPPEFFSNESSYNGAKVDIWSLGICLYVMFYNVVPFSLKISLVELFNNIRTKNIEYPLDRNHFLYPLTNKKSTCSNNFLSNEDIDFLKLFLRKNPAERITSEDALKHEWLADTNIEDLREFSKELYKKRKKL
Test [8] addresses Calcium-dependent protein kinase 4 (Plasmodium falciparum (isolate 3D7)) (UniProt Q8IBS5). The test is described as follows: PfCDPK4 kinase inhibitors, biochemical, TCAMS library (AID 1159588; cut-off not given, nearly all actives have IC50 up to about 0.91 µM). Particulars: recombinant PfCDPK4, Kinase-Glo ATP depletion luminescence.

20 compounds from PubChem BioAssay can be followed below.

The inhibition is the drop in the measured response relative to a control, in per cent.

Unmarked numbers belong to inactive results. For some of these results: Potency and affinity values are given separately. Calls of active or inactive are those of the source. Unless noted, the rule behind the calls is not given here.

Sequence of Calcium-dependent protein kinase 4 (Plasmodium falciparum (isolate 3D7)) (Q8IBS5 whole entry, looked up): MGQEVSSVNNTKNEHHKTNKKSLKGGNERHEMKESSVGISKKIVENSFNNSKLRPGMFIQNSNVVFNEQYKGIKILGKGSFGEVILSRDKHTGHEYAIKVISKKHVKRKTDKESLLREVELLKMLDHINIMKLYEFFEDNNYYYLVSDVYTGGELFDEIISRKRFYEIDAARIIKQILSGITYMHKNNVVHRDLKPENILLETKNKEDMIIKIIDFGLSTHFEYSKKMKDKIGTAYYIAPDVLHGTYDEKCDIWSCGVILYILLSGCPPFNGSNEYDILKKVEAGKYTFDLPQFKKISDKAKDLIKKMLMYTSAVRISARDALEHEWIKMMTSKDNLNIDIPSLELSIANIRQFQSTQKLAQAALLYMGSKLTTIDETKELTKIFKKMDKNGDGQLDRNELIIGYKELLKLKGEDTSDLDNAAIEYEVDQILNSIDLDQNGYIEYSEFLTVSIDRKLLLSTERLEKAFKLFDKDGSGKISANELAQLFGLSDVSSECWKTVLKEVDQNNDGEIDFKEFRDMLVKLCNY

As for `Cc1ccccc1Nc1nc(Nc2ccccc2)c2ccccc2n1`, the growth inhibition in test [1] was 21%; in test [4], 103% (active). Further, the inhibition in test [2] was 19%; in test [3], -8%. Further, the result in test [5], in test [6], in test [7] and in test [8] was inactive.
Consider `Cc1ccc(NC(=O)N2CCCN(CCCCCNC(=O)/C=C/c3ccc(Cl)c(Cl)c3)CC2)cc1`, for which the growth inhibition in test [1] was 2%; in test [4], 99% (active). The inhibition in test [2] is 12%; in test [3] it was -6%. Also, the result in test [5], in test [6], in test [7] and in test [8] was inactive.
For the compound `C=C(NC(=O)C1CCCCC1)C(=O)OC`, the growth inhibition in test [1] was 3%; in test [4] it was 93% (active). The inhibition in test [2] was 15%; in test [3] it was -4%. The outcome in test [5], in test [6], in test [7] and in test [8] was inactive.
Regarding `CCN1CCN(C(=O)NC(C(=O)N(C)Cc2ccc(-c3ccc(C(F)(F)F)cc3)cc2)c2cccs2)C(=O)C1=O` (stereo not given), the growth inhibition in test [1] was 95% (active); in test [4], 99% (active). Besides, the inhibition in test [2] is -5%; in test [3], -1%. In addition, the outcome in test [5], in test [6], in test [7] and in test [8] was inactive.
For `O=C(Nc1cccc(CN2CCCN(Cc3ncc[nH]3)CC2)c1)c1ccc2ccccc2c1`, the growth inhibition is 2% in test [1] and 100% (active) in test [4]. Further, the inhibition in test [2] was 13%; in test [3], -1%. Moreover, the outcome in test [5], in test [6], in test [7] and in test [8] was inactive.
As for `CN1CCN(c2cc(NC(=O)c3ccc(-c4ccc(Cl)cc4)cc3)ccc2Cl)CC1`, the growth inhibition is 33% in test [1] and 99% (active) in test [4]. Besides, the figures for the inhibition in test [2] and in test [3] were 30% and -2%, respectively. Further, the result in test [5], in test [6], in test [7] and in test [8] was inactive.
Take `COc1ccccc1C1CCN(C2CCC(NC(=O)c3cc4ccccc4[nH]3)CC2)CC1` (stereo not given): the growth inhibition in test [1] is 7%; in test [4], 88% (active). The inhibition in test [2] was 49%; in test [3] it was 0%. For the same compound, the result in test [5], in test [6], in test [7] and in test [8] was inactive.
For the compound `C=C[C@H]1CN(CCCCCCC)CC[C@H]1C[C@@H](Cc1ccnc2ccc(OC)cc12)OC(=O)[C@](OC)(c1ccccc1)C(F)(F)F`, the growth inhibition in test [1] and in test [4] was 96% (active) in each case. In addition, the inhibition in test [2] was 12%; in test [3], 7%. The outcome in test [5], in test [6], in test [7] and in test [8] was inactive.
In the case of `CCC[C@@H]([C@@H](CC1CCCCC1)C(=O)NC(C(=O)Nc1nccs1)C(CC)c1ccccc1)N(O)C=O` (stereo not given in full), the figures for the growth inhibition in test [1] and in test [4] were 19% and 89% (active), respectively. For the same compound, the inhibition was 50% (active) in test [2] and -4% in test [3]. Moreover, the outcome in test [5], in test [6], in test [7] and in test [8] was inactive.
Turning to `COc1cc(CNCCCNc2nc3ccsc3c(=O)[nH]2)c2[nH]cc(Cl)c2c1`, the values for the growth inhibition in test [1] and in test [4] were -2% and 96% (active), respectively. The values for the inhibition in test [2] and in test [3] were 29% and 2%, respectively. Also, the outcome in test [5], in test [6], in test [7] and in test [8] was inactive.
Turning to `CCCCc1ccc(C(=O)NC2CCN(C[C@H](O)c3ccnc4ccc(OC)cc34)CC2)cc1`, the growth inhibition in test [1] is 22%; in test [4] it was 91% (active). Moreover, the inhibition is 24% in test [2] and -1% in test [3]. Moreover, the result in test [5], in test [6], in test [7] and in test [8] was inactive.
As for `O=C(NCCN1CCCC1)c1cccc(-c2ccc(-c3nc4ccc(F)cc4[nH]3)s2)c1`, the growth inhibition in test [1] is 4%; in test [4], 100% (active). Further, the results for the inhibition in test [2] and in test [3] were 51% (active) and -1%, respectively. In addition, the outcome in test [5], in test [6], in test [7] and in test [8] was inactive.
As to `O=C(c1cc(-c2cccs2)[nH]n1)N1CCN(S(=O)(=O)c2ccc(Cl)s2)CC1`, the growth inhibition in test [1] was 80% (active); in test [4] it was 84% (active). In addition, the results for the inhibition in test [2] and in test [3] were 20% and 1%, respectively. For the same compound, the outcome in test [5], in test [6], in test [7] and in test [8] was inactive.
On to `CN1CCN(CC(=O)Nc2cccc(-c3cccc(-c4nc5ccc(F)cc5[nH]4)c3)c2)CC1`, for which the growth inhibition in test [1] is 98% (active); in test [4] it was 100% (active). Moreover, the inhibition in test [2] was 16%; in test [3], 6%. Besides, the result in test [5], in test [6], in test [7] and in test [8] was inactive.
On to `COc1ccccc1C1CCN(C2CCC(NC(=O)/C=C/c3ccc(OC(F)(F)F)cc3)CC2)CC1` (stereo not given), for which the growth inhibition in test [1] was 11%; in test [4] it was 82% (active). Further, the inhibition in test [2] is 65% (active); in test [3] it was -3%. Further, the outcome in test [5], in test [6], in test [7] and in test [8] was inactive.
Consider `CC(C)N1CCN(C(CN2CCN(CCCOc3ccc4nonc4c3)CC2)c2ccc(F)cc2)CC1` (stereo not given), for which the growth inhibition is 40% in test [1] and 97% (active) in test [4]. For the same compound, the inhibition in test [2] and in test [3] was -3% each time. The outcome in test [5], in test [6], in test [7] and in test [8] was inactive.
Take `Cc1cccc(S(=O)(=O)Nc2cccc(CCN3CCC(N4CCCCC4)CC3)c2)c1`: the growth inhibition in test [1] was 13%; in test [4] it was 87% (active). Also, the inhibition is 15% in test [2] and -2% in test [3]. The result in test [5], in test [6], in test [7] and in test [8] was inactive.
Regarding `CS(=O)(=O)c1cccc2sc(N3CCN(C(=O)c4ccc([N+](=O)[O-])o4)CC3)nc12`, the values for the growth inhibition in test [1] and in test [4] were 61% (active) and 84% (active), respectively. Further, the inhibition in test [2] was -26%; in test [3], -4%. For the same compound, the outcome in test [5], in test [6], in test [7] and in test [8] was inactive.
Take `CCOc1cc(Cl)c(C(C)NC(=O)c2ccccc2)cc1OCC` (stereo not given): the growth inhibition in test [1] is 49%; in test [4] it was 91% (active). Besides, the results for the inhibition in test [2] and in test [3] were -3% and -1%, respectively. Also, the result in test [5], in test [6], in test [7] and in test [8] was inactive.
On to `CNCCNCc1ccc(-c2ccc(-c3nc4ccc(F)cc4[nH]3)s2)cc1`, for which the growth inhibition in test [1] is 55% (active); in test [4] it was 99% (active). The inhibition in test [2] was 22%; in test [3], 2%. Besides, the outcome in test [5], in test [6], in test [7] and in test [8] was inactive.
